Wnt act – activates Wnt/beta-catenin signaling in a reporter cell assay | activator, plate reader | activation, % at 9.35 µM | 300,000 compounds, 1.2% hits | AID 743398; in the data active = activation above about 30%, passing the limit was not always enough; inconclusive = no clear call, values can overlap the other calls;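 note: 0% = neutral control wells and 100% = positive control wells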
esBAF inh – SWI/SNF esBAF complex inhibition | 350,000 compounds, 2% hits | AID 602393 | reporter increase, % at 12.5 µM | mouse ES cells, Bmi1-luciferase knock-in reporter, 24 h; 100% = twice the neutral-well signal; in the data active = activation above about 40%; inconclusive = no clear call, values can overlap the other calls;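 note: 0% = median of the plate's neutral control wells and 100% = double that signal; a rise in the Bmi1 reporter signal indicates esBAF inhibition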
Statin myotox sup – protects C2C12 myotubes from simvastatin toxicity; ATP luminescence, 48 h; scaled: DMSO 0, geranylgeraniol control 100; rescue of ATP level, % at 7.49 µM; 330,000 compounds, 0.78% hits;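 active = mean ATP rescue above about 67%, or every replicate alone reaching that limit, limit read from the data, passing the limit was not always enough; inconclusive = no clear call, values can overlap the other calls; inactive = mean under the limit and some replicate under it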;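 note: myotubes were challenged with 10 µM simvastatin during compound exposure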
MITF TRPM1 HTS – MITF TRPM1 promoter activation in melanoma cells; SK-MEL-5 TRPM1-promoter luciferase, 24 h; % of positive control, neutral wells = 0; activation, % at 12.5 µM; 300,000 compounds, 0.75% hits; AID 588334;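 active = mean activation of at least 80% with every replicate also reaching 80%; inconclusive = mean reaches 80% but some replicate falls short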;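 note: 0% = neutral control wells and 100% = parthenolide positive control wells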
* marks the source's active call; other numbers are inactive results; ? = inconclusive; / = no result given. This is a sample that favours compounds with a hit; in the whole collection about 3% have one here.

SMILES	Wnt act	esBAF inh	Statin myotox sup	MITF TRPM1 HTS
COc1ccc(OC)c2nc(-c3ccc4c(c3)OCO4)ccc12	48*	-6	0	46
O=C(CSc1ccsc1[N+](=O)[O-])NCc1ccco1	33*	/	/	-5
CCCc1nc(Nc2nc3ccccc3o2)nc(C)c1C(=O)OCC	/	63*	-38	116*
C[C@@H]1CCCCO[C@@H](CN(C)C(=O)c2ccccc2)[C@H](C)CN([C@@H](C)CO)C(=O)c2cc(NS(=O)(=O)c3cccs3)ccc2O1	/	-1	90*	/
CCCCCc1ccc(-c2ccc(/C=C/C(N)=O)cc2)nc1	/	/	/	8
O=[N+]([O-])c1ccc(N/N=C/c2cccc(O)c2O)cc1	8	25	92*	/
Cc1nc2ccc(NC(=S)NCc3ccccc3)cc2nc1C	-2	41*	-1	54
C[C@H]1CN([C@@H](C)CO)S(=O)(=O)c2ccc(-c3cccnc3)cc2O[C@@H]1CN(C)C(=O)NC1CCCC1	/	-5	-20	/
N=c1c2c(ncn1CCCO)Oc1c(ccc3ccccc13)C2c1ccccc1 (stereo unspecified)	42*	/	/	-32
O=C(/C=C/c1ccccc1Cl)Nc1ccc2c(c1)C(=O)NC2=O	-5	1	-1	/
C[C@H]1CN([C@@H](C)CO)C(=O)c2cc(-c3cccnc3)cnc2O[C@@H]1CN(C)Cc1ccccc1	/	/	1	/
COc1cccc(-c2cc(C(=O)N3CCN(c4ncccn4)CC3)c3ccccc3n2)c1	/	28	24	23
CC1(Cc2ccc3c(c2)OCO3)C(=O)Nc2ccc(-c3cccc(C(F)(F)F)c3)cc21 (stereo unspecified)	-1	7	12	/
CC(C)NC(=O)N(C)C[C@H]1OCCCC[C@@H](C)Oc2ccc(NS(=O)(=O)c3cccs3)cc2C(=O)N([C@H](C)CO)C[C@H]1C	/	-4	/	/
CC(C)c1ccc(NC(=O)COc2ccccc2)cc1	-2	79*	-5	66
COCC1CCN(C(=O)c2oc3c(F)cccc3c2C)C1 (stereo unspecified)	5	12	1	/
O=C(O)c1ccc(NCc2cccnc2)cc1	46*	97*	-23	-12
COc1ccc(Cl)cc1NC(=O)CN1C(=O)CCS(=O)(=O)c2ccccc21	/	-11	2	-3
Cc1ccc(S(=O)(=O)Nc2ccc3c(c2)CC(=O)N([C@H](C)CO)C[C@@H](C)[C@@H](CN(C)S(=O)(=O)c2ccc(Cl)cc2)O3)cc1	/	-1	-27	/
COc1cc2ccccc2cc1C(=O)NCC(c1cccs1)N(C)C (stereo unspecified)	28	/	/	123*
CN(C)CCCNc1ncnc2scc(-c3ccccc3)c12	40*	/	/	1
O=C(c1ccco1)N1CCN(c2ncnc3c2oc2ccccc23)CC1	/	58*	11	/
COc1ccc(-c2cnc3c(c2)C(=O)N([C@H](C)CO)C[C@H](C)[C@H](CN(C)Cc2cccnc2)O3)cc1	/	-2	11	/
COc1ccc(S(=O)(=O)Nc2ccc3c(c2)OCCO3)cc1Cl	/	11	114*	-8
O=C(Nc1ccccc1F)N[C@@H]1C=C[C@@H](CC(=O)N2CCCCC2)O[C@@H]1CO	/	-2	-3	/
SMILES	Wnt act	esBAF inh	Statin myotox sup	MITF TRPM1 HTS
Cc1nn(-c2ccccc2)c(C)c1-c1ccccc1O	0	14	17	-2
Brc1ccc(-c2nn3c(Cc4ccccc4)nnc3s2)o1	/	-3	72*	-9
CC(C)c1ccc(/C=N/NC(=O)CCNC(=O)c2ccccc2)cc1	-5	62*	8	76
C[C@H]1CN([C@@H](C)CO)C(=O)c2cccc(NC(=O)c3cnccn3)c2O[C@@H]1CN(C)Cc1ccccc1	/	-7	8	/
CCCC(c1nnnn1Cc1ccc(OC)cc1)N1CCN(c2ccccc2)CC1 (stereo unspecified)	-3	-1	137*	/
O=C(O)CCC(C(=O)O)n1c(O)c(C2=c3ccccc3=NC2=O)sc1=S (stereo unspecified)	/	-2	112*	-23
CCCC(=O)Nc1ccc2c(c1)C(=O)N(C)C[C@@H](OC)[C@@H](C)CN(CC1CCCC1)[C@H](C)CO2	/	-5	17	/
CO[C@@H]1CN(C)C(=O)c2cc(NS(=O)(=O)c3cccc(C)c3)ccc2OC[C@H](C)NC[C@@H]1C	/	2	4	/
COc1ccc(/C=C(/NC(=O)c2ccccc2Cl)C(=O)O)cc1	47*	/	/	2
C[C@H]1CN([C@@H](C)CO)C(=O)c2cc(NC(=O)Nc3ccccc3)ccc2O[C@@H]1CN(C)S(=O)(=O)c1ccc(Cl)cc1	/	0	-30	/
Cc1ccc(S(=O)(=O)N(C)C[C@H]2OCCCC[C@H](C)Oc3ccc(NC(=O)Nc4ccc5c(c4)OCO5)cc3C(=O)N([C@H](C)CO)C[C@H]2C)cc1	/	49*	/	/

Bioassay records as filed in PubChem BioAssay.
